Among the data in PubChem BioAssay (Tox21) are Potency values, retold here.

Inconclusive results are not listed. Activity calls are given as the source filed them. Unless noted, calls follow the shape of the full dose curve.

Experiment [1] in a line: Nuclear factor erythroid 2-related factor 2/antioxidant responsive element (Nrf2/ARE) small molecule agonists: luciferase reporter gene qHTS assay in human keratinocytes (AID 1919969). Also: nearly all actives have a fitted effect of over 35% in size. Also: potency is read from the fitted curve at half-maximal effect. Background: In a reporter assay the amount or activity of a reporter protein is the signal.
The target of experiment [2] is Gonadotropin-releasing hormone receptor (Homo sapiens) (UniProt P30968). Nature of the experiment: Human gonadotropin-releasing hormone receptor (GnRHR) small molecule agonists, calcium flux assay in GnRHR-HEK293 cells (AID 1920063). Also: nearly all actives have a fitted effect of over 35% in size. Also: potency is read from the fitted curve at half-maximal effect. The method in brief: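 GnRHR-HEK293, 1500 cells/well, 18 h 37 C/5% CO2; Ca dye 1 h 37 C; cpd pinned (DMSO), agonist mode; kinetic FL 480/540, 3 min, 1 s reads; 15 conc, n=3.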
(In general: Calcium flux is commonly read through the fluorescence of an indicator in the cells.)

For experiment [3], the target named is KiSS-1 receptor (Homo sapiens) (UniProt Q969F8). Nature of the experiment: Human kisspeptin (KISS1R) small molecule agonists, calcium flux assay in KISS1R-HEK293 cells (AID 1920064; active = well fitted activation curve with a large enough effect in the repeat runs). The method in brief: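 Stable human KISS1R HEK293 line; 18 h plating, 37 C/5% CO2; calcium dye 1 h 37 C; compound pin transfer; kinetic fluorescence Ex/Em 480/540, 3 min.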
Experiment [4] can be described thus: G protein-coupled receptor (GPCR) small molecule agonists, calcium flux assay: HEK293 wild type cell line counter screen (AID 1920065). The method in brief: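 Kinetic fluorescence at Ex/Em 480/540, recorded every second over 3 min, served as the read-out after compound addition. Each compound was tested at 15 concentrations in triplicate on cells pre-loaded with calcium dye for 1 h.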

A short description of experiment [5]: p53 small molecule agonists, cell-based qHTS assay with rat liver microsomes: qHTS cell viability counter screen (AID 1963580). Also: nearly all actives have a fitted effect of over 45% in size. The method, boiled down: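 Viability is assessed in parallel with the p53 reporter read: HCT-116 p53RE-bla cells receive compounds plus rat microsomes and NADPH (0.5 mg/mL final apiece), incubate 16 h at 37 C, and then CellTiter-Glo luminescence is recorded.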
(In general: In qHTS, concentration-response curves come from the screen itself.)

Experiment [6] has as its target 5-hydroxytryptamine receptor 2A (Homo sapiens) (UniProt P28223). Nature of the experiment: 5-hydroxytryptamine receptor 2A (HTR2A) small molecule agonists, cell-based qHTS assay (AID 1963587). Also: nearly all actives have a fitted effect of over 30% in size. Also: potency is read from the fitted curve at half-maximal effect. The method in brief:
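CHO cells stably expressing human HTR2A, plated 18 h, loaded with calcium dye 1 h at 37 C. Agonist mode: compounds added and intracellular calcium fluorescence recorded kinetically for 2 min at 1 sec intervals.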

For experiment [7], the target named is Muscarinic acetylcholine receptor M1 (Homo sapiens) (UniProt P11229). Nature of the experiment: Cholinergic receptor muscarinic 1 (CHRM1) small molecule antagonists, cell-based qHTS assay (AID 1963588). Also: nearly all actives have a fitted effect of over 40% in size. The method, boiled down:
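CHRM1-CHO calcium-flux assay, antagonist mode. Cells were seeded 18 h, dye-loaded 1 h at 37 C and given compound for 5 min at RT, then acetylcholine was added at 50nM. FDSS fluorescence was read 3 min; 15 concentrations, three runs.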

For experiment [8] the target is unchanged. Nature of the experiment: Cholinergic receptor muscarinic 1 (CHRM1) small molecule agonists, cell-based qHTS assay (AID 1963589). Also: nearly all actives have a fitted effect of over 35% in size. The method in brief: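 Human M1 in stable CHO line; 18 h plating, 1 h dye load 37 C; cpd added (agonist mode); Ca2+ fluorescence kinetic read, 1 s intervals; 15 conc, 3 runs.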
The nature of experiment [9]: cAMP Responsive Elements (CRE) small molecule agonists, cell-based qHTS assay (AID 1963590). The method, boiled down: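 HEK 293T CRE-bla, 2,000 cells/well, 18 h preincubation 37 C/5% CO2; cpds (DMSO) pinned, 3 h; LiveBLAzer B/G FRET substrate, 2 h RT.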
Experiment [10] deals with Beta-2 adrenergic receptor (Homo sapiens) (UniProt P07550). In words: Adrenergic beta2 receptor (ADRB2) small molecule agonists, cell-based qHTS assay (AID 1963593).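 Also: CHO cells stably overexpressing human ADRB2.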 The method, boiled down: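 CHO cells stably over-expressing ADRB2 were plated overnight at 37C, then dosed with compounds plus a stimulation mix containing 100uM IBMX and 25uM Ro-20-1724 for 0.5hr at room temperature. cAMP was measured by HTRF competition, 1hr.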

Experiment [11] in a line: p53 small molecule agonists, cell-based qHTS assay: qHTS cell viability counter screen (AID 1963581). Also: nearly all actives have a fitted effect of over 45% in size. The method in brief:
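HCT-116 p53RE-bla cells, 4,000/well, plated 5 h before compound pin transfer; 16 h at 37 C; bla substrate 2 h RT; then CellTiter-Glo, 30 min RT, luminescence.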

For experiment [12], the target named is 5-hydroxytryptamine receptor 2A (Homo sapiens) (UniProt P28223). Nature of the experiment: 5-hydroxytryptamine receptor 2A (HTR2A) small molecule antagonists, cell-based qHTS assay (AID 1963586). Also: nearly all actives have a fitted effect of over 45% in size. The method, boiled down:
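Antagonist-mode intracellular calcium assay: DOI (4 nM) added after 5 min compound pre-incubation at room temperature to dye-loaded HTR2A-CHO cells. Fluorescence followed for 3 min, sampled every second.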

The target of experiment [13] is Beta-2 adrenergic receptor (Homo sapiens) (UniProt P07550). Nature of the experiment: Adrenergic beta2 receptor (ADRB2) small molecule antagonists, cell-based qHTS assay (AID 1963592). Also: series mostly up to about 92 µM; nearly all actives have a fitted effect of over 50% in size. The method, boiled down: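 Cells (CHO, stable ADRB2 overexpression) incubated 18-20hr at 37C; compounds added from DMSO; agonist mix (1nM isoproterenol, 100uM IBMX, 25uM Ro-20-1724) added; 0.5hr RT; d2-cAMP and anti-cAMP-cryptate added; 1hr RT; 665/615 nm read.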

Experiment [14] concerns the target D(2) dopamine receptor (Homo sapiens) (UniProt P14416). Nature of the experiment: Dopamine D2 receptor (DRD2) small molecule antagonists, cell-based qHTS assay (AID 1963595; active = well fitted inhibition curve with a large enough effect in the signal ratio in the repeat runs, with a control signal flat; the % refers to the signal ratio). The method in brief:
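HEK293 cells stably expressing DRD2 were preincubated with 0.1 mM Ro20-1724, then with compound for 10 min at room temperature. Cells were stimulated with 200 nM NKH477 plus 12 nM quinpirole for 30 min, and cAMP was read by HTRF.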

Experiment [15] is described as follows: cAMP Responsive Elements (CRE) small molecule antagonists, cell-based qHTS assay (AID 1963591; active = well fitted inhibition curve with a large enough effect in the signal ratio in the repeat runs, not every such curve was filed as active; the % refers to the signal ratio; also: potency is read from the fitted curve at half-maximal effect). The method in brief:
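Beta-lactamase reporter read by FRET substrate (LiveBLAzer B/G) after 2 h at room temperature. CRE-bla HEK293T cells had received compound plus 0.25 uM (final) NKH477 for 3 h at 37 °C.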

Experiment [16] deals with D(2) dopamine receptor (Homo sapiens) (UniProt P14416). In words: Dopamine D2 receptor (DRD2) small molecule agonists, cell-based qHTS assay (AID 1963594). Also: nearly all actives have a fitted effect of over 35% in size. The method in brief:
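HEK293 cells stably expressing human DRD2, pre-treated with PDE inhibitor Ro20-1724 (0.1 mM final) and compound 10 min at room temperature, then stimulated with NKH477 (200nM […]) for 30 min. cAMP read by HTRF (665/620 nm).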

Experiment [17] is described as follows: p53 small molecule agonists, cell-based qHTS assay with human liver microsomes: qHTS cell viability counter screen (AID 1963579). Also: nearly all actives have a fitted effect of over 45% in size. The method, boiled down: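 Seed p53RE-bla cells at 4,000 per well; incubate 5 h at 37 C; add compound, human liver microsomes and NADPH; incubate 16 h at 37 C; add CellTiter-Glo; after 30 min at room temperature, read luminescence.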

Experiment [18] is described as follows: p53 small molecule agonists, cell-based qHTS assay with human liver microsomes (AID 1963577). The method, boiled down: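 Cells carrying a p53-responsive bla reporter were rested 5 h (37 C, 5% CO2) before compound transfer. Human liver microsomes plus NADPH, 0.5 mg/mL final apiece, supplied metabolism during the 16 h 37 C exposure.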
A short description of experiment [19]: p53 small molecule agonists, cell-based qHTS assay with rat liver microsomes (AID 1963578). The method, boiled down: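 Fluorescence from a beta-lactamase reporter under a p53 response element was measured after cells had been incubated 16 h at 37 C with test compound and rat liver microsomes plus NADPH (0.5 mg/mL final each).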

Sequence of Muscarinic acetylcholine receptor M1 (Homo sapiens) (P11229 whole entry, looked up): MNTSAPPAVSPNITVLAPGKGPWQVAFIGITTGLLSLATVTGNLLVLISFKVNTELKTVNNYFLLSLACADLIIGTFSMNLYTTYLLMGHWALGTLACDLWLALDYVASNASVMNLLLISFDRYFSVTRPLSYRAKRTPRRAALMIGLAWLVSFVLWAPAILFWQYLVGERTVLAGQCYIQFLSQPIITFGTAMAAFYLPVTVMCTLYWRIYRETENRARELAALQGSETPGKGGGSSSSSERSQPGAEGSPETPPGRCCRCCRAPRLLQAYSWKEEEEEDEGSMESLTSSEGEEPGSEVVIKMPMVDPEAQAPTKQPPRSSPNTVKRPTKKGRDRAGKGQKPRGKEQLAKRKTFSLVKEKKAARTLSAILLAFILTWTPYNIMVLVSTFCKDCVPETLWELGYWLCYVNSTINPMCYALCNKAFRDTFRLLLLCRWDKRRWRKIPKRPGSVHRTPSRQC
Sequence of D(2) dopamine receptor (Homo sapiens) (P14416 whole entry, looked up): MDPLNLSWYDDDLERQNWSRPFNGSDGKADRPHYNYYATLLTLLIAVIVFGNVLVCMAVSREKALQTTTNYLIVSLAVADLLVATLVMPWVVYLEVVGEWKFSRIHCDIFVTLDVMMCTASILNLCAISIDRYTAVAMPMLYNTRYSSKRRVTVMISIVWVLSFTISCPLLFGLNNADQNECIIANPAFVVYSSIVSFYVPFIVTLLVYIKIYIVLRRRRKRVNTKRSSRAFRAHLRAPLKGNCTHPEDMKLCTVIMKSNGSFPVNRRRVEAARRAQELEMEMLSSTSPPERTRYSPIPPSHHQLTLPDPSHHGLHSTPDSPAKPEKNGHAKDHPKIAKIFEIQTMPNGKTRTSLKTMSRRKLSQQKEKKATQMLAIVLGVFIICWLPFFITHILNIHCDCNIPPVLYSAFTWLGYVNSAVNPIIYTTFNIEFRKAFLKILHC
Sequence of Beta-2 adrenergic receptor (Homo sapiens) (P07550 whole entry, looked up): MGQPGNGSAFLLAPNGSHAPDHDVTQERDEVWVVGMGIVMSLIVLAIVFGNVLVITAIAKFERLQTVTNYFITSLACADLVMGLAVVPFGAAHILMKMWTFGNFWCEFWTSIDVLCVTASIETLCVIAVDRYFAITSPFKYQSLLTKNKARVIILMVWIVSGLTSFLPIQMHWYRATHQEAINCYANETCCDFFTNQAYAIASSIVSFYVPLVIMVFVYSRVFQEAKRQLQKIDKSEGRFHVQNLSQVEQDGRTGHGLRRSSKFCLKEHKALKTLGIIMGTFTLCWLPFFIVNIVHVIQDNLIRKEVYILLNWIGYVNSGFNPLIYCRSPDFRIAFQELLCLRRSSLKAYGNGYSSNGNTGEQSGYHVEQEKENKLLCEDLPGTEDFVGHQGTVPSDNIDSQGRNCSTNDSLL
Sequence of 5-hydroxytryptamine receptor 2A (Homo sapiens) (P28223 whole entry, looked up): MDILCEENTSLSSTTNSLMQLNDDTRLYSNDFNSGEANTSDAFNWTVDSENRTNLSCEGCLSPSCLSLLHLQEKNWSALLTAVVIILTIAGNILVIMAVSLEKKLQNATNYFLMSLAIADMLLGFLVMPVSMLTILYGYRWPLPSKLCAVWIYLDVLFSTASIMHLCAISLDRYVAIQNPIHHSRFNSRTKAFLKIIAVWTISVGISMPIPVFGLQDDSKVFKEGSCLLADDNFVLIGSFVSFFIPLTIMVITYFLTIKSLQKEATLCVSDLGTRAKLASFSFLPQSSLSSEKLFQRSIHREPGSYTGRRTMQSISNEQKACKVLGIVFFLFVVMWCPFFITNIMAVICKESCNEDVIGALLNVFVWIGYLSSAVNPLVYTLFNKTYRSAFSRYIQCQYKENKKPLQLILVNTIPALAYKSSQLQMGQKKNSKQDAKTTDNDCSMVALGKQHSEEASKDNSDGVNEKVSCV
Sequence of Gonadotropin-releasing hormone receptor (Homo sapiens) (P30968 whole entry, looked up): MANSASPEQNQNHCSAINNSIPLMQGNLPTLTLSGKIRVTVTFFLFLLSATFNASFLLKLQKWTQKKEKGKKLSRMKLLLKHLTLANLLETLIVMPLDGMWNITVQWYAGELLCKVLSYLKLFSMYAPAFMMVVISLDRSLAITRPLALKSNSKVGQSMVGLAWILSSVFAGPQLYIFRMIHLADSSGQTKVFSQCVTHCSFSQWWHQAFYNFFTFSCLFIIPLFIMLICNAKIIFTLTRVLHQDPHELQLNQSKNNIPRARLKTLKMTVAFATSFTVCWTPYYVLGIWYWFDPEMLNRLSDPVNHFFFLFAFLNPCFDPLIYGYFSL
Sequence of KiSS-1 receptor (Homo sapiens) (Q969F8 whole entry, looked up): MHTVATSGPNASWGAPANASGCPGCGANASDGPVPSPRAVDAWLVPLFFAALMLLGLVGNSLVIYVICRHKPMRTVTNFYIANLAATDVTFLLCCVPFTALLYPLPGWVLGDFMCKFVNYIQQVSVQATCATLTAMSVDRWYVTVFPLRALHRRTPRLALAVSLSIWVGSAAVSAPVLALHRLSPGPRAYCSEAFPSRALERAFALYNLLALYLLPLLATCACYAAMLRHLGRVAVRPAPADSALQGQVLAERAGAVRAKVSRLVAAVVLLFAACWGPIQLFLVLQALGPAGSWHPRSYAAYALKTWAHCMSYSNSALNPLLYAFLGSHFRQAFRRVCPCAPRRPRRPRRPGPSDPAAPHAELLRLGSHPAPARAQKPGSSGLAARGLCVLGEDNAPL

Consider `CC(=O)NC1CCSC1=O` (stereo unspecified), for which the Potency entry in [1], in experiment [2], in [3], in experiment [4], in experiment [5] and in experiment [6] was “inactive” in each case. Besides, the Potency result in experiment [7], in [8], in experiment [9] and in experiment [10] was “inactive” throughout.

Take `CC(C)(O)c1cnn2c(-c3ccc(F)c(-c4c(F)cccc4C#N)c3)cnc2n1`: the Potency result in [1], in experiment [3], in experiment [4], in experiment [5], in [11] and in experiment [12] was “inactive” in each case. Further, the Potency entry in [7], in experiment [8], in experiment [13], in experiment [10] and in experiment [14] was “inactive” each time. The Potency in experiment [2] was 38.9 µM (active); in experiment [6] it was 54.9 µM (active).

Consider `CCC(Cl)CCl` (stereo unspecified), for which the Potency result in experiment [1], in experiment [2], in experiment [3], in [4], in experiment [5] and in experiment [11] was “inactive” each time. The Potency result in experiment [6], in [8], in [9], in experiment [15], in experiment [13] and in experiment [10] was “inactive” throughout. Moreover, the Potency entry in experiment [16] and in experiment [14] was “inactive” throughout.

With `CCCCOC(=O)c1ccccc1N`, the Potency result in experiment [1], in [2], in [3], in [4], in experiment [17] and in experiment [5] was “inactive” each time. In addition, the Potency entry in experiment [11], in experiment [12], in [6], in experiment [8] and in experiment [16] was “inactive” in each case. Further, in [15], the Potency is 61.4 µM (active).

As for `CCOc1cc(C(C)(C)C)ccc1C1COC(c2c(F)cccc2F)=N1` (stereo unspecified), the Potency entry in [1], in [2], in [3], in [4], in [17] and in experiment [11] was “inactive” in each case. Moreover, the Potency result in experiment [12], in experiment [6], in experiment [7], in experiment [8], in experiment [13] and in experiment [14] was “inactive” each time.

Consider `CCOP(=S)(OCC)Oc1cc(Cl)c(Br)cc1Cl`, for which the Potency in experiment [1] was 61.1 µM (active). The Potency result in experiment [2], in [3], in [4], in experiment [5], in experiment [11] and in [6] was “inactive” in each case. Also, the Potency entry in [7], in experiment [8], in [13], in experiment [16] and in [14] was “inactive” in each case.

For the compound `O=C(Cl)c1ccc(Cl)cc1`, the Potency result in experiment [1], in experiment [2], in [3], in [18], in experiment [19] and in experiment [17] was “inactive” each time. The Potency entry in experiment [5], in experiment [11], in experiment [12], in [6], in experiment [7] and in [8] was “inactive” throughout. Also, the Potency result in [9], in [13], in experiment [10] and in experiment [14] was “inactive” throughout.

On to `CCC1CCC(=O)O1` (stereo unspecified), for which the Potency result in experiment [1], in [2], in experiment [3], in [4], in experiment [17] and in [5] was “inactive” in each case. In addition, the Potency result in experiment [12], in [6], in experiment [8], in experiment [9], in experiment [15] and in experiment [13] was “inactive” each time. Also, the Potency entry in experiment [10] and in [16] was “inactive” throughout.

For `O=C1C(I)=CC(=C(c2cc(I)c(O)c(I)c2)c2ccccc2C(=O)O)C=C1I`, the Potency entry in [1], in experiment [2], in experiment [3], in experiment [4], in experiment [5] and in experiment [12] was “inactive” each time. The Potency result in experiment [6], in experiment [7], in experiment [8], in experiment [15], in experiment [13] and in experiment [16] was “inactive” each time. Besides, the Potency entry in [14] was “inactive”.
